Of roughly 8,800 targets only a part is listed; those with a hit were picked by preference. About 0.5% of all pairs of compound and target were hits.
Assays:
Experiment in all cases: log2 fold change, soluble protein after heating vs DMSO (PISA); higher = thermal stabilisation; K562 lysate, 10 uM; active = over 0.2 and 3.5 SD of the protein, either way, in both replicates (recomputed)
erlotinib = compound: C#Cc1cccc(Nc2ncnc3cc(OCCOC)c(OCCOC)cc23)c1 [erlotinib]
Outline: (§1)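 Quantification was by TMTpro 16plex LC-MS/MS with equalised channel sums, applied to the supernatant after 21,000xg for 90 min. Samples were crude K562 extract at 1 mg/mL protein in PBS pH 7.4 with 1 mM MgCl2, treated with 10 μM compound for 30 min, heated for 3 min across 48°C-58°C, pooled and brought to 0.5% NP-40 at 4°C. Values are log-two fold changes in thermal stability relative to solvent controls, from duplicates.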

[1] = compound: C/C(=N\NC(=O)C1=CC(=CC=C1)S(=O)(=O)N2CCOCC2)/C3=C(C=CC(=C3)Cl)O
Outline: as §1

[2] = compound: C1=CC(=CC=C1C2=NC3=C(N2)C=C(C=C3)C(=O)N)OC4=CC=C(C=C4)Cl
Outline: as §1

[3] = compound: C1=CC2=C(C=CC(=C2)/C=C\3/C(=O)NC(=NCC4=CC=CS4)S3)N=C1
Outline: as §1

[4] = compound: C1=CC2=NC=CN=C2C=C1/C=C/3\C(=O)NC(=O)S3
Outline: as §1

[5] = compound: C1=CC=C(C=C1)C2=NC(=C(N2)C3=CC=NC=C3)C4=CC(=C(C=C4)Cl)O
Outline: as §1

[6] = compound: C1=CC=C2C(=C1)C3=NNC4=CC=CC(=C43)C2=O
Outline: as §1

[7] = compound: C1CCN(C1)C(=O)NC2=CC=CC(=C2)NC3=NC=C(C(=N3)NCCC4=CN=CN4)Br
Outline: as §1

[8] = compound: C1CN(CCC1(CC2=CC=C(C=C2)Cl)N)C3=NC=NC4=C3C=CN4
Outline: as §1

IRAK-1-4 Inhibitor I = compound: C1COCCN1CCN2C3=CC=CC=C3N=C2NC(=O)C4=CC(=CC=C4)[N+](=O)[O-] [IRAK-1-4 Inhibitor I]
Outline: as §1

ibrutinib = compound: C=CC(=O)N1CCC[C@@H](n2nc(-c3ccc(Oc4ccccc4)cc3)c3c(N)ncnc32)C1 [ibrutinib]
Outline: as §1

[9] = compound: CC(=O)c1cnc2ccc(-c3cc(Cl)c(O)c(Cl)c3)nc2c1N[C@H]1CC[C@H](CN(C)C)CC1
Outline: as §1

ralimetinib = compound: CC(C)(C)Cn1c(N)nc2ccc(-c3[nH]c(C(C)(C)C)nc3-c3ccc(F)cc3)nc21 [ralimetinib]
Outline: as §1

[10] = compound: CC(C)(O)CC(=O)NCCn1ccc2ncnc(Nc3ccc(Oc4cccc(C(F)(F)F)c4)c(Cl)c3)c21
Outline: as §1

[11] = compound: CC(C)C1=C2N=C(C=C(N2N=C1)NCC3=CC=CC=C3)NCCCCCCN
Outline: as §1

[12] = compound: CC1=C(C(CC(=O)N1)C2=CC=C(C=C2)C(F)(F)F)C(=O)NC3=C(C=C4C(=C3)C=NN4)F
Outline: as §1

[13] = compound: CC1=C(C2=C(C=C1)C(=O)C3=CC=CC=C3N2CCCN)C
Outline: as §1

[14] = compound: CC1=C(C=C(C=C1)NC(=O)C2=CC(=CC=C2)C(C)(C)C#N)NC3=CC4=C(C=C3)N=CN(C4=O)C
Outline: as §1

[15] = compound: CC1=C(C=C(C=C1)NC(=O)C2=CC(=CC=C2)N(C)C)NC(=O)C3=CC=C(C=C3)O
Outline: as §1

[16] = compound: CC1=CC=C(C=C1)SC2=C3C=C(SC3=CN=C2)C(=O)N
Outline: as §1

Measured: log2 fold change

DENND6A (UniProt Q8IWF6)
Chain of UniProt Q8IWF6 (Q8IWF6 whole entry, looked up): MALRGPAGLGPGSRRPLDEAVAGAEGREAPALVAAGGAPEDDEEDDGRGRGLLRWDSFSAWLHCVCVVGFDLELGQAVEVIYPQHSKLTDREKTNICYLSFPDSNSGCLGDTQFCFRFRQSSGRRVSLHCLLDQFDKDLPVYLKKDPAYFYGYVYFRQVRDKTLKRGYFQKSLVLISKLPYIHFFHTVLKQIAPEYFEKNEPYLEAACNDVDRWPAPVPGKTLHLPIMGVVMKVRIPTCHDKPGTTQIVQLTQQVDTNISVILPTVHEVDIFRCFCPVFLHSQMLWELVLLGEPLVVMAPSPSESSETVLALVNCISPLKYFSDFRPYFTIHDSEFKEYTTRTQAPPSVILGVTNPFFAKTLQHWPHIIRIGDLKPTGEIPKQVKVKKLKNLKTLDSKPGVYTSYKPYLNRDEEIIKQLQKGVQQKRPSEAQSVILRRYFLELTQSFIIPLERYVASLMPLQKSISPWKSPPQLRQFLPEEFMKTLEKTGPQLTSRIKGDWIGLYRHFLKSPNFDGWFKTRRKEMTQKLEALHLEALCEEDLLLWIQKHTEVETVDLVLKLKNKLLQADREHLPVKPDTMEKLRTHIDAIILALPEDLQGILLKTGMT
inactive: erlotinib -0.019 | [1] 0.232 | [2] 0.004 | [3] 0.073 | [4] 0.048 | [5] 0.024 | [6] 0.003 | [7] 0.029 | [8] 0.083 | IRAK-1-4 Inhibitor I 0.025 | ibrutinib 0.014 | [9] 0.064 | ralimetinib 0.052 | [10] -0.047 | [11] 0.037 | [12] 0.002 | [13] -0.03 | [14] 0.001 | [15] 0.022 | [16] 0.051

COG5 isoform 2 (UniProt Q9UP83)
inactive: erlotinib 0.073 | [1] 0.016 | [2] -0.044 | [3] 0.001 | [4] -0.004 | [5] 0.019 | [6] 0.031 | [7] 0.019 | [8] 0.043 | IRAK-1-4 Inhibitor I -0.001 | ibrutinib 0.061 | [9] -0.036 | ralimetinib 0.074 | [10] -0.027 | [11] 0.037 | [12] -0.005 | [13] 0.04 | [14] -0.016 | [15] 0.073 | [16] 0.052

CORO7 isoform 3 (UniProt P57737)
inactive: erlotinib 0.035 | [1] -0.009 | [2] -0.079 | [3] 0.013 | [4] 0 | [5] 0.016 | [6] -0.016 | [7] 0.009 | [8] 0.026 | IRAK-1-4 Inhibitor I -0.04 | ibrutinib -0.01 | [9] 0.002 | ralimetinib 0.016 | [10] 0.031 | [11] 0.009 | [12] -0.013 | [13] -0.006 | [14] -0.006 | [15] 0.02 | [16] 0.005

DIAPH1 (UniProt O60610)
inactive: erlotinib -0.004 | [1] -0.006 | [2] 0.002 | [3] 0.007 | [4] -0.002 | [5] -0.001 | [6] -0.006 | [7] -0.01 | [8] -0.001 | IRAK-1-4 Inhibitor I -0.007 | ibrutinib -0.028 | [9] -0.004 | ralimetinib -0.006 | [10] 0.005 | [11] -0.01 | [12] -0.009 | [13] 0.003 | [14] -0.004 | [15] 0.001 | [16] 0.004

CYCS (UniProt P99999)
Chain of UniProt P99999 (P99999 whole entry, looked up): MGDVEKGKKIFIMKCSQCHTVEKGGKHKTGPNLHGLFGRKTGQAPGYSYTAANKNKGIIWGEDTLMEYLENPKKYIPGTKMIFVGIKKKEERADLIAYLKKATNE
inactive: erlotinib -0.022 | [1] -0.121 | [2] -0.019 | [3] -0.006 | [4] 0.003 | [5] 0.008 | [6] 0.02 | [7] 0.011 | [8] 0.002 | IRAK-1-4 Inhibitor I -0.005 | ibrutinib 0.027 | [9] 0.024 | ralimetinib 0 | [10] 0.004 | [11] -0.016 | [12] -0.05 | [13] -0.005 | [14] 0.012 | [15] -0.015 | [16] 0.031

CNDP2 (UniProt Q96KP4)
inactive: erlotinib -0.016 | [1] 0.004 | [2] 0.02 | [3] -0.038 | [4] -0.009 | [5] -0.022 | [6] 0.007 | [7] 0.039 | [8] 0.041 | IRAK-1-4 Inhibitor I 0.051 | ibrutinib 0.013 | [9] -0.027 | ralimetinib 0.024 | [10] -0.049 | [11] -0.011 | [12] -0.005 | [13] -0.02 | [14] 0.023 | [15] 0 | [16] -0.035

CYP51A1 (UniProt Q16850)
active: ibrutinib 0.601
inactive: erlotinib -0.029 | [1] 0.045 | [2] 0.193 | [3] 0.058 | [4] -0.087 | [5] -0.041 | [6] 0.118 | [7] -0.092 | [8] -0.023 | IRAK-1-4 Inhibitor I 0.043 | [9] -0.025 | ralimetinib -0.025 | [10] 0.101 | [11] 0.038 | [12] -0.017 | [13] -0.031 | [14] -0.093 | [15] 0.014 | [16] -0.099

CLP1 (UniProt Q92989)
Chain of UniProt Q92989 (Q92989 whole entry, looked up): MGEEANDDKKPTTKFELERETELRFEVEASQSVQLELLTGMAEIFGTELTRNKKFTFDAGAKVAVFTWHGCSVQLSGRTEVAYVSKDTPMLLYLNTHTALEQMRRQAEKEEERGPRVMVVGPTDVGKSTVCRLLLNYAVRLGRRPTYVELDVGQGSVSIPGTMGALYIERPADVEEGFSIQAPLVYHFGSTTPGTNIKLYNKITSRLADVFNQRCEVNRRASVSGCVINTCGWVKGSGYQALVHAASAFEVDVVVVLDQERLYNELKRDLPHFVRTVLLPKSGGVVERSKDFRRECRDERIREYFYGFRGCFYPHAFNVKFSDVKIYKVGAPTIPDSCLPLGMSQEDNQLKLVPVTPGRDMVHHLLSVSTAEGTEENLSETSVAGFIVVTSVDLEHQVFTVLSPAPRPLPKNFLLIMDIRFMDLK
inactive: erlotinib 0.024 | [1] 0.027 | [2] -0.011 | [3] -0.001 | [4] -0.045 | [5] -0.014 | [6] 0.034 | [7] -0.024 | [8] -0.033 | IRAK-1-4 Inhibitor I -0.045 | [9] 0.062 | ralimetinib 0.006 | [10] 0.003 | [11] 0.012 | [12] 0.023 | [13] 0.001 | [14] -0.02 | [15] -0.037 | [16] 0.01

DPY19L3 (UniProt Q6ZPD9)
Chain of UniProt Q6ZPD9 (Q6ZPD9 whole entry, looked up): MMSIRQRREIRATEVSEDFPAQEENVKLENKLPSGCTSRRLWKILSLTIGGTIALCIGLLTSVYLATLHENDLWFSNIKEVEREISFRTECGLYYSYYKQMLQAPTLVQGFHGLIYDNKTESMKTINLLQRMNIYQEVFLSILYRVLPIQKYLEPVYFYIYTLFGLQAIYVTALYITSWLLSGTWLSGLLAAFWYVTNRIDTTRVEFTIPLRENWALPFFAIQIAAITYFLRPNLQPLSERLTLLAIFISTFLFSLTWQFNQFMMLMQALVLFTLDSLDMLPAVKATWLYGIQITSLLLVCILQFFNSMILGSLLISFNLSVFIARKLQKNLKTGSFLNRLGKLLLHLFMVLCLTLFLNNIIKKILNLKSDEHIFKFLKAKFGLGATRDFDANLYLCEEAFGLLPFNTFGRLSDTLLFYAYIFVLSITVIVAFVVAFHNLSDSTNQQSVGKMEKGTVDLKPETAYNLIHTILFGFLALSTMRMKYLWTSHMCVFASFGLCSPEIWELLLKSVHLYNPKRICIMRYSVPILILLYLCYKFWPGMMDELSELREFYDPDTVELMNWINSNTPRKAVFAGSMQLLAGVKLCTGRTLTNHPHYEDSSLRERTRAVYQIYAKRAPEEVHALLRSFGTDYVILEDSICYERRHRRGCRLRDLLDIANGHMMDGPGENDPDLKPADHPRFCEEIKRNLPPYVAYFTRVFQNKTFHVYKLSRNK
inactive: erlotinib -0.131 | [1] 0.007 | [2] -0.097 | [3] 0.101 | [4] 0.211 | [6] -0.2 | [7] 0.005 | [8] 0.008 | ibrutinib -0.111 | [9] 0.012 | [11] -0.224 | [14] 0.047 | [16] -0.017

DDAH1 (UniProt O94760)
inactive: erlotinib 0 | [1] -0.008 | [2] 0.006 | [3] -0.027 | [5] -0.006 | [6] 0.035 | [7] 0.032 | [8] 0.051 | IRAK-1-4 Inhibitor I -0.016 | [9] -0.016 | ralimetinib -0.037 | [10] -0.045 | [11] -0.001 | [14] 0.137 | [15] -0.005 | [16] -0.04
active: [13] -0.441

CLIP1 isoform 1 (UniProt P30622)
Chain of UniProt P30622 (P30622 whole entry, looked up): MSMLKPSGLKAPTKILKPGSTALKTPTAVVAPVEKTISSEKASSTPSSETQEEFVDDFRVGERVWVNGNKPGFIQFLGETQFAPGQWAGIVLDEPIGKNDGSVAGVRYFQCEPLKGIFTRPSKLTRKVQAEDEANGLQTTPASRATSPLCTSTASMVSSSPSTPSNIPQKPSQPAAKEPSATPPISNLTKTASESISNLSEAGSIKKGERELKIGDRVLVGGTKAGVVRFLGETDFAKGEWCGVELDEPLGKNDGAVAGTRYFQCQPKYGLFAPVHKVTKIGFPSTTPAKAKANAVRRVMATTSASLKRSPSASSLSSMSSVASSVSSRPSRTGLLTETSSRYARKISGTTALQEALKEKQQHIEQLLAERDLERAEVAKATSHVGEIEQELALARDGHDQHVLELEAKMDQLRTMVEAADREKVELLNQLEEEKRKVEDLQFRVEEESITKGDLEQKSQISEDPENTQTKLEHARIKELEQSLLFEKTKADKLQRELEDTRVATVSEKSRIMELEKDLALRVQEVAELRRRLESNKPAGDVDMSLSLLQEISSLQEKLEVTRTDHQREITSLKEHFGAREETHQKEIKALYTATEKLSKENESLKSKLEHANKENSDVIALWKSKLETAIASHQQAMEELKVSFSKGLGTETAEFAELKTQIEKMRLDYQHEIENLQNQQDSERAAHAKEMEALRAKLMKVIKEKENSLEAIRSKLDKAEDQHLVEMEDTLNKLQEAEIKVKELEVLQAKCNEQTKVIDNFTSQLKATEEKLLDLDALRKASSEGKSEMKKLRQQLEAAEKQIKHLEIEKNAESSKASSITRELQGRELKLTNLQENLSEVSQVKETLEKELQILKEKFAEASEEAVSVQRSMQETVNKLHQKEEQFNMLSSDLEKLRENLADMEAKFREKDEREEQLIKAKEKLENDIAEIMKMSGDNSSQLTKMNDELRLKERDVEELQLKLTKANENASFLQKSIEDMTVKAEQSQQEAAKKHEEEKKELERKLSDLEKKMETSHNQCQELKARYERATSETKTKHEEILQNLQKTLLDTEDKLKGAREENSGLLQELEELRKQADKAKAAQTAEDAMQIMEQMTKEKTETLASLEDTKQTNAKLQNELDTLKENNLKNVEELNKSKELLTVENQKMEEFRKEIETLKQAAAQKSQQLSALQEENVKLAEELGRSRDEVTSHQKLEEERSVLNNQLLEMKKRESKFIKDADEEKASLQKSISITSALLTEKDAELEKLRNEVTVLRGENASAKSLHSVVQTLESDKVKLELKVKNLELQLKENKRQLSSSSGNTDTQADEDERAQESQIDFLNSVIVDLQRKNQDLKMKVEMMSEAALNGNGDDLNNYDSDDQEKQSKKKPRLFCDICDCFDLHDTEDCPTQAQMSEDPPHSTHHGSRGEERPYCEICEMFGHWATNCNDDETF
inactive: erlotinib -0.025 | [1] -0.026 | [2] 0.019 | [3] -0.005 | [4] -0.018 | [5] 0.005 | [6] 0.002 | [7] 0 | [8] -0.012 | IRAK-1-4 Inhibitor I 0.007 | [9] -0.005 | ralimetinib 0.004 | [10] 0 | [11] -0.008 | [12] -0.01 | [13] -0.016 | [14] 0.006 | [15] 0.003 | [16] -0.004

CNST (UniProt Q6PJW8)
inactive: erlotinib 0.044 | [1] -0.013 | [2] 0.05 | [3] 0.01 | [4] -0.004 | [5] 0.007 | [6] -0.054 | [7] -0.022 | [8] 0.036 | IRAK-1-4 Inhibitor I 0.023 | ibrutinib 0 | [9] 0.006 | ralimetinib 0.031 | [10] 0.022 | [11] 0.012 | [12] 0.176 | [13] -0.01 | [14] -0.035 | [15] 0.006 | [16] -0.002

CNOT4 isoform 9 (UniProt O95628)
Chain of UniProt O95628 (O95628 whole entry, looked up): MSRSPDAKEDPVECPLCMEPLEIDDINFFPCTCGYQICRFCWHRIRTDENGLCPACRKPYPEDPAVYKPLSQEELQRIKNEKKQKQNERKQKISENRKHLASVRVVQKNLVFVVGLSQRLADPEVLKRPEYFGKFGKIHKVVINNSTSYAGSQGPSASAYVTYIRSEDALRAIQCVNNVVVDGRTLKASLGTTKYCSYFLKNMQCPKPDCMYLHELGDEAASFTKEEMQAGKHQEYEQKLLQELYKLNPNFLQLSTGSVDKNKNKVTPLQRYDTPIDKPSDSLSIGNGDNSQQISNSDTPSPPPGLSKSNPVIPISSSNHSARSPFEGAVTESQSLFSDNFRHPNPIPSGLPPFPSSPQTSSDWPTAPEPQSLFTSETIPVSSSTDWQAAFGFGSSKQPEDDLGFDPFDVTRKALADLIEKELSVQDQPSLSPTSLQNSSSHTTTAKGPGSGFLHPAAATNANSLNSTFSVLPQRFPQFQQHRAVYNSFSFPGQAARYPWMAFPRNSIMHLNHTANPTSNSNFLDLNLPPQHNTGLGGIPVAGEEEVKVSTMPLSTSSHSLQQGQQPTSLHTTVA
inactive: erlotinib 0 | [1] 0.005 | [2] 0.015 | [3] -0.04 | [4] 0 | [5] -0.105 | [6] 0.015 | [7] 0.003 | [8] -0.013 | IRAK-1-4 Inhibitor I 0.054 | ibrutinib 0.052 | [9] -0.019 | ralimetinib 0.043 | [10] -0.084 | [11] -0.003 | [13] 0.032 | [14] -0.138 | [15] -0.02 | [16] 0.013

CLASP2 isoform 3 (UniProt O75122)
inactive: erlotinib 0.032 | [1] -0.014 | [2] -0.022 | [3] -0.032 | [4] -0.018 | [5] 0 | [6] -0.024 | [7] -0.024 | [8] 0.057 | IRAK-1-4 Inhibitor I -0.012 | [9] 0.004 | ralimetinib 0.019 | [10] -0.014 | [11] 0.025 | [12] 0.019 | [13] -0.008 | [14] 0.023 | [15] 0.042 | [16] 0.004

CKM (UniProt P06732)
Chain of UniProt P06732 (P06732 whole entry, looked up): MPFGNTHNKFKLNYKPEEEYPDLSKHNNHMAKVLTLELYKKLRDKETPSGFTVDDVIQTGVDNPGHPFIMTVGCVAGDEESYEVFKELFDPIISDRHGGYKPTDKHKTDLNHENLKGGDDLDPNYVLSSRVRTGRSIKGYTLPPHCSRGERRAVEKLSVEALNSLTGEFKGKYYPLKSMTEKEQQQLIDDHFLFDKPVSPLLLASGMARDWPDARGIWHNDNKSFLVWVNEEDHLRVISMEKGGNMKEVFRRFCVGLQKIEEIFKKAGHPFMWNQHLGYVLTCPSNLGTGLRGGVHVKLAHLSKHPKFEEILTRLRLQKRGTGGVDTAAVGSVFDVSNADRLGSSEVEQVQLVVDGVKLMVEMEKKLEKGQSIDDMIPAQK
inactive: erlotinib 0.034 | [1] -0.167 | [2] 0.003 | [3] 0.023 | [4] 0.058 | [5] -0.024 | [6] 0 | [7] -0.017 | [8] 0.038 | IRAK-1-4 Inhibitor I 0.044 | ibrutinib -0.002 | [9] 0.056 | ralimetinib 0.046 | [10] -0.076 | [11] 0.002 | [12] -0.001 | [13] -0.029 | [14] 0.044 | [15] 0.005 | [16] -0.02

CLUH, A0A494C0R8
inactive: erlotinib 0.077 | [1] -0.023 | [2] -0.041 | [3] 0.02 | [4] 0.225 | [5] 0 | [6] -0.114 | [7] 0.05 | [8] -0.063 | IRAK-1-4 Inhibitor I 0.008 | [9] 0.138 | ralimetinib 0.053 | [10] -0.043 | [11] 0.002 | [12] -0.128 | [13] 0 | [14] 0.016 | [15] -0.035 | [16] 0.029

CUL1 (UniProt Q13616)
Chain of UniProt Q13616 (Q13616 whole entry, looked up): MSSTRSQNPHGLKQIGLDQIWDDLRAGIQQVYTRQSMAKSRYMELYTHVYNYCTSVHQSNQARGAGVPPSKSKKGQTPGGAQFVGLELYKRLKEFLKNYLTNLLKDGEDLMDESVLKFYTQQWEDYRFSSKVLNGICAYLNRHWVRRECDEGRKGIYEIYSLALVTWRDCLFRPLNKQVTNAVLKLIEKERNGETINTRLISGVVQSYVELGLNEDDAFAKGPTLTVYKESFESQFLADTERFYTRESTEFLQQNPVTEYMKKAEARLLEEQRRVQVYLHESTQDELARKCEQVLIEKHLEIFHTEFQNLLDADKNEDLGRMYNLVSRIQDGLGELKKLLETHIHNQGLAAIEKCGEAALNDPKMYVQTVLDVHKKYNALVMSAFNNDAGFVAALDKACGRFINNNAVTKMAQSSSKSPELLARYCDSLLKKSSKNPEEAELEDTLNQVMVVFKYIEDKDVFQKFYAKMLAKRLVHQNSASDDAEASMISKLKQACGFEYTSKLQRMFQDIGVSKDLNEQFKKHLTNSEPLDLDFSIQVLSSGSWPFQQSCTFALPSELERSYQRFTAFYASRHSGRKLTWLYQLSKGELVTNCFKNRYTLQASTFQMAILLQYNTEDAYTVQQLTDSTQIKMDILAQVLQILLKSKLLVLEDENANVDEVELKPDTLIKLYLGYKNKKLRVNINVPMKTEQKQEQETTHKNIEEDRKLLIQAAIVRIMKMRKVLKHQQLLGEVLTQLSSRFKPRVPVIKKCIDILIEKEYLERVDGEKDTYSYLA
inactive: erlotinib -0.011 | [1] 0.006 | [2] 0.026 | [3] 0.01 | [4] 0.009 | [5] -0.011 | [6] 0.017 | [7] 0 | [8] -0.006 | IRAK-1-4 Inhibitor I -0.013 | ibrutinib 0.02 | [9] 0.005 | ralimetinib -0.004 | [10] -0.016 | [11] -0.018 | [12] -0.014 | [13] 0.016 | [14] 0.02 | [15] -0.001 | [16] -0.01

Source: the supplement of paper PMC10849652
